# “And” between values parts separate entries of the source, which are not always exact repeats. Equal entries are not always repeated. Where two headings read alike, the source gives them in different places.
# Legend:
# Details in all cases: n = 1
# YES = test system: T1, YES
# T1 construct: gene YES1
# YSK1 = test system: T2, YSK1
# T2 construct: gene STK25
# YSK4 = test system: T3, YSK4
# T3 construct: gene MAP3K19
# ZAK = test system: ZAK
# ZAP70 = test system: ZAP70
# p38-alpha = test system: T4, p38-alpha
# T4 construct: gene MAPK14
# p38-beta = test system: T5, p38-beta
# T5 construct: gene MAPK11
# p38-delta = test system: p38-delta
# p38-gamma = test system: T6, p38-gamma
# T6 construct: gene MAPK12
# [1] = concentration: 1 μM,replicates: in singlicate, 1 µM
# [2] = concentration: 1 μM, replicates: in singlicate
# 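Further: KINOMEscan kinase panel screen.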
compound,measurement,setting,value
CSc1nn2c(=O)cc(N3CCOCC3)nc2n1Cc1cccc(C(F)(F)F)c1C [GSK2363608],%Inh,YES; [1],19% and 22%
same,%Inh,YSK1; [1],1% and 0%
same,%Inh,YSK4; [1],40% and 30%
same,%Inh,ZAK; [1],10% and 0%
same,%Inh,ZAP70; [1],32% and 0%
same,%Inh,p38-alpha; [2],0%
same,%Inh,p38-beta; [2],0%
same,%Inh,p38-delta; [1],55% and 34%
same,%Inh,p38-gamma; [1],7% and 0%
COc1ccccc1CNC(=O)c1cc(C(=O)c2ccccc2C)c[nH]1 [GSK364507],%Inh,YES; [2],16%
same,%Inh,YSK1; [2],0%
same,%Inh,YSK4; [2],28%
same,%Inh,ZAK; [2],24%
same,%Inh,ZAP70; [2],13%
same,%Inh,p38-alpha; 1 µM,93.3%
same,%Inh,p38-beta; [2],0%
same,%Inh,p38-delta; [2],39%
same,%Inh,p38-gamma; [2],0%
Cl.c1ccc(-c2n[nH]cc2-c2ccnc(-c3ccc(CN4CCOCC4)cc3)c2)nc1 [GW776245],%Inh,YES; [2],0%
same,%Inh,YSK1; [2],0%
same,%Inh,YSK4; [2],0%
same,%Inh,ZAK; [2],13%
same,%Inh,ZAP70; [2],0%
same,%Inh,p38-alpha; [2],17%
same,%Inh,p38-beta; [2],23%
same,%Inh,p38-delta; [2],7%
same,%Inh,p38-gamma; [2],55%
CC(C)(C)c1ccc(C(=O)Nc2cn3cc(-c4cccnc4)ccc3n2)cc1,%Inh,YES; [2],10%
same,%Inh,YSK1; [2],1%
same,%Inh,YSK4; [2],66%
same,%Inh,ZAK; [2],19%
same,%Inh,ZAP70; [2],0%
same,%Inh,p38-alpha; [2],1%
same,%Inh,p38-beta; [2],30%
same,%Inh,p38-delta; [2],46%
same,%Inh,p38-gamma; [2],21%
Cn1ccc2ncnc(Oc3ccc(Nc4nc5ccccc5[nH]4)cc3)c21,%Inh,YES; [2],0%
same,%Inh,YSK1; [2],0%
same,%Inh,YSK4; [2],14%
same,%Inh,ZAK; [2],0%
same,%Inh,ZAP70; [2],0%
same,%Inh,p38-alpha; [2],5%
same,%Inh,p38-beta; [2],0%
same,%Inh,p38-delta; [2],16%
same,%Inh,p38-gamma; [2],0%
COc1cc2ncnc(Nc3ccc4nc(-c5ccccc5)[nH]c4c3)c2cc1OC.Cl [GW282450],%Inh,YES; [2],5%
same,%Inh,YSK1; [2],6%
same,%Inh,YSK4; [2],35%
same,%Inh,ZAK; [2],0%
same,%Inh,ZAP70; [2],0%
same,%Inh,p38-alpha; [2],1%
same,%Inh,p38-beta; [2],0%
same,%Inh,p38-delta; [2],36%
same,%Inh,p38-gamma; [2],0%
Cc1ccc(-c2cc(-c3c[nH]nc3-c3ccccn3)ccn2)cc1 [GW684088],%Inh,YES; [2],17%
same,%Inh,YSK1; [2],10%
same,%Inh,YSK4; [2],2%
same,%Inh,ZAK; [2],0%
same,%Inh,ZAP70; [2],10%
same,%Inh,p38-alpha; [2],56%
same,%Inh,p38-beta; [2],0%
same,%Inh,p38-delta; [2],25%
same,%Inh,p38-gamma; [2],11%
CCCc1ccc(S(=O)(=O)NC2CCN(c3ccnc(Nc4ccc(F)cc4)n3)C2)cc1 (stereo not drawn) [GSK1379715],%Inh,YES; [2],22%
same,%Inh,YSK1; [2],100%
same,%Inh,YSK4; [2],31%
same,%Inh,ZAK; [2],67%
same,%Inh,ZAP70; [2],0%
same,%Inh,p38-alpha; [2],3%
same,%Inh,p38-beta; [2],0%
same,%Inh,p38-delta; [2],29%
same,%Inh,p38-gamma; [2],0%
CC(C)(C)c1ccc(C(=O)Nc2cn3cc(Cl)ccc3n2)cc1,%Inh,YES; [2],0%
same,%Inh,YSK1; [2],0%
same,%Inh,YSK4; [2],5%
same,%Inh,ZAK; [2],0%
same,%Inh,ZAP70; [2],4%
same,%Inh,p38-alpha; [2],0%
same,%Inh,p38-beta; [2],0%
same,%Inh,p38-delta; [2],39%
same,%Inh,p38-gamma; [2],10%
Clc1cc(Cl)cc(Nc2ccnc(Nc3cc(Cl)cc(Cl)c3)n2)c1 [GSK175726],%Inh,YES; [2],20%
same,%Inh,YSK1; [2],3%
same,%Inh,YSK4; [2],0%
same,%Inh,ZAK; [2],2%
same,%Inh,ZAP70; [2],0%
same,%Inh,p38-alpha; [2],26%
same,%Inh,p38-beta; [2],0%
same,%Inh,p38-delta; [2],12%
same,%Inh,p38-gamma; [2],40%
CCn1c(-c2cccnc2O)nc2cnccc21 [SB-736715],%Inh,YES; [2],0%
same,%Inh,YSK1; [2],0%
same,%Inh,YSK4; [2],0%
same,%Inh,ZAK; [2],0%
same,%Inh,ZAP70; [2],0%
same,%Inh,p38-alpha; [2],0%
same,%Inh,p38-beta; [2],0%
same,%Inh,p38-delta; [2],8%
same,%Inh,p38-gamma; [2],0%
Cc1ccc(NC(=O)Nc2cccc(Cl)c2)cc1-c1ccc(C(=O)Nc2ccncc2)cc1 [GSK1398468],%Inh,YES; [2],13%
same,%Inh,YSK1; [2],14%
same,%Inh,YSK4; [2],92.3%
same,%Inh,ZAK; [2],68%
same,%Inh,ZAP70; [2],20%
same,%Inh,p38-alpha; [2],37%
same,%Inh,p38-beta; [2],3%
same,%Inh,p38-delta; [2],37%
same,%Inh,p38-gamma; [2],0%
O=C(Nc1n[nH]c2nc(-c3nccs3)c(Br)cc12)C1CC1 [SB-742251],%Inh,YES; [2],16%
same,%Inh,YSK1; [2],9%
same,%Inh,YSK4; [2],95.4%
same,%Inh,ZAK; [2],7%
same,%Inh,ZAP70; [2],0%
same,%Inh,p38-alpha; [2],0%
same,%Inh,p38-beta; [2],0%
same,%Inh,p38-delta; [2],20%
same,%Inh,p38-gamma; [2],0%
Cc1ccc(NC(=O)Nc2cccc(C(F)(F)F)c2)cc1 [GSK955403],%Inh,YES; 1 µM,10%
same,%Inh,YSK1; 1 µM,0%
same,%Inh,YSK4; 1 µM,0%
same,%Inh,ZAK; 1 µM,39%
same,%Inh,ZAP70; 1 µM,0%
same,%Inh,p38-alpha; 1 µM,10%
same,%Inh,p38-beta; 1 µM,57%
same,%Inh,p38-delta; 1 µM,0%
same,%Inh,p38-gamma; 1 µM,46%
Cc1cccc(-c2nc(C)cc(Nc3ccncc3)n2)n1 [GSK257997],%Inh,YES; [2],15%
same,%Inh,YSK1; [2],8%
same,%Inh,YSK4; [2],0%
same,%Inh,ZAK; [2],0%
same,%Inh,ZAP70; [2],0%
same,%Inh,p38-alpha; [2],9%
same,%Inh,p38-beta; [2],0%
same,%Inh,p38-delta; [2],51%
same,%Inh,p38-gamma; [2],6%
Fc1cccc(COc2nnc(-c3ccc4c(c3)CCO4)o2)c1,%Inh,YES; [2],0%
same,%Inh,YSK1; [2],0%
same,%Inh,YSK4; [2],31%
same,%Inh,ZAK; [2],0%
same,%Inh,ZAP70; [2],0%
same,%Inh,p38-alpha; [2],15%
same,%Inh,p38-beta; [2],0%
same,%Inh,p38-delta; [2],4%
same,%Inh,p38-gamma; [2],0%
O=C(Nc1n[nH]c2nc(-c3nccs3)c(Br)cc12)C1CCCC1 [SB-742609],%Inh,YES; [2],10%
same,%Inh,YSK1; [2],5%
same,%Inh,YSK4; [2],62%
same,%Inh,ZAK; [2],9%
same,%Inh,ZAP70; [2],0%
same,%Inh,p38-alpha; [2],0%
same,%Inh,p38-beta; [2],0%
same,%Inh,p38-delta; [2],47%
same,%Inh,p38-gamma; [2],0%
Cc1cc(NCC(c2ccccc2)c2ccccc2)nc(NCc2ccc(C(F)(F)F)cc2)n1 [GW497681],%Inh,YES; [2],0%
same,%Inh,YSK1; [2],0%
same,%Inh,YSK4; [2],13%
same,%Inh,ZAK; [2],0%
same,%Inh,ZAP70; [2],7%
same,%Inh,p38-alpha; [2],7%
same,%Inh,p38-beta; [2],0%
same,%Inh,p38-delta; [2],45%
same,%Inh,p38-gamma; [2],0%

# Reference: PMC5540273 (PLoS ONE, 2017)
